Fam108B counter: counter-screen for RBBP9 inhibitors: inhibitors of mouse Fam108B. recombinant Fam108B, FP-Rh probe fluorescence polarization. inhibition, % at 9.51 µM. actives 0.33% (n = 300,000). AID 1947;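 active means inhibition above the screen mean inhibition plus 3 SD, computed separately per campaign, cut at about 18% in these data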;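 further: inhibitors lower polarization as less probe binds the enzyme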
SIAE primary: blocks human sialic acid acetylesterase. SIAE FP-Rh probe binding, fluorescence polarization. inhibition, % at 9.66 µM. Q9HAT2. actives 0.69% (n = 370,000);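 active means inhibition above a cutoff: mean of compounds within the control limits plus 3 SD of those, cut at about 17% in these data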;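 further: 0% = plate median of compound wells and 100% = probe without SIAE protein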
PRMT1 FP inh: PRMT1 (human) inhibition, primary screen; Q99873; recombinant PRMT1, activity-based probe fluorescence polarization; inhibition, % at 2.79 µM; actives 1.3% (n = 370,000);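 active means inhibition above about 21% made by adding two undisclosed values, limit read from the data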
TCR CD3 inh: human TCR-CD3 binding inhibition. actives 0.37% (n = 360,000). inhibition, % at 9.4 µM. TAMRA-labeled TCR probe fluorescence, biochemical; in the data active means inhibition above about 19%;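 further: recombinant mutant TCR 2C K166C tagged with TAMRA read by polarization; 0% = receptor in buffer alone and 100% = receptor with positive control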
PME-1 inh: PME-1 (human) inhibition; Q9Y570; recombinant PME-1, FP-Rh probe fluorescence polarization; inhibition, % at 5.9 µM; actives 0.53% (n = 320,000); AID 2130;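 active means inhibition above the campaign mean of all compounds plus 3 SD, cut at about 26% in these data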;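 further: competitive labeling of PME-1 active site by serine hydrolase directed probe; 0% = PME-1 with DMSO and 100% = wells lacking PME-1 enzyme; inhibitors block probe labeling so polarization falls and inhibition rises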
PAD4 inh: PAD4 (human) enzyme inhibition; recombinant PAD4, RCA probe fluorescence polarization; actives 0.41% (n = 330,000); inhibition, % at 6.36 µM;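 active means percent inhibition above a cutoff equal to the mean of all tested compounds plus 3 SD, cut at about 15% in these data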;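 further: 0% = PAD4 with RCA probe and DMSO and 100% = probe without PAD4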
Target sequence (Q9UM07 whole entry, looked up): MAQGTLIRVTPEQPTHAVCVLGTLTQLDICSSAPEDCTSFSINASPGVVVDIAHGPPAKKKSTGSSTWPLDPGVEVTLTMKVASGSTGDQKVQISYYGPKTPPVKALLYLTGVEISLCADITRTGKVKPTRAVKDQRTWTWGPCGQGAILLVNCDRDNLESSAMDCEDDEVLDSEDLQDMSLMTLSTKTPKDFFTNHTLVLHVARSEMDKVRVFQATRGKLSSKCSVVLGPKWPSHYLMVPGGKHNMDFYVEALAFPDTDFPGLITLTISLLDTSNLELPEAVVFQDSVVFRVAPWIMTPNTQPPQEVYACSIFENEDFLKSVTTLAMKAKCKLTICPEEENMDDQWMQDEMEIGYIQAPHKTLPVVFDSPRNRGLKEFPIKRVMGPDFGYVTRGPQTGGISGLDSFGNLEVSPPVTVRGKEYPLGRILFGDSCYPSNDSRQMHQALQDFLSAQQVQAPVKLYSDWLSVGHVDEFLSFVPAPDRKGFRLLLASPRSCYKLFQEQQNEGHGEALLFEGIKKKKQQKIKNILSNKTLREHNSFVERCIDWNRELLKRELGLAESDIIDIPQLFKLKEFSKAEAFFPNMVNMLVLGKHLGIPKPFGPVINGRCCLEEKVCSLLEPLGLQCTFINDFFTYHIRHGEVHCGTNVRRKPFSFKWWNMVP
PRMT1 confirm: confirmation of human PRMT1 inhibitors; shares compounds with PRMT1 FP inh; recombinant His-PRMT1, activity-based probe fluorescence polarization; inhibition, % at 2.79 µM; actives 42% (n = 3,300); AID 687036;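 active means mean inhibition across replicates above the hit cutoff derived for the earlier primary screen, cut at about 22% in these data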
Numbers without * were called inactive. Most compounds without a hit are left out; they make up all but 2.6% or so of the library.

How did Cc1cc(C)c2[nH]c(=O)c(CN(Cc3cccs3)C(=S)NCc3ccco3)cc2c1 do in these assays?
Fam108B counter: -7; SIAE primary: 0; PRMT1 FP inh: 35*; TCR CD3 inh: -5; PME-1 inh: -8; PAD4 inh: 2; PRMT1 confirm: 0

What do the screens show for `CCc1sc(C(C2C(=O)CC(C)(C)CC2=O)C2C(=O)CC(C)(C)CC2=O)cc1[N+](=O)[O-]`?
Fam108B counter: -3; SIAE primary: 0; PRMT1 FP inh: 48*; TCR CD3 inh: 5; PME-1 inh: -7; PAD4 inh: -1; PRMT1 confirm: 50*

Results for CN(C)CCCn1c2c3ccccc3ccc2c2oc(=O)c3ccccc3c21 ?
SIAE primary: -15; PRMT1 FP inh: 29*; TCR CD3 inh: 0; PRMT1 confirm: 1

Results for CCn1c(COc2ccc(C)cc2)nnc1SCC(=O)c1ccc(-c2ccccc2)cc1 ?
SIAE primary: 1; PRMT1 FP inh: 0

What do the screens show for `COc1cc(/C=C2/C(C)=C(C#N)c3nc(N)c(C#N)c(C)c32)ccc1OCC(=O)O`?
Fam108B counter: 5; SIAE primary: 3; PRMT1 FP inh: 27*; TCR CD3 inh: -5; PME-1 inh: -6; PAD4 inh: -18; PRMT1 confirm: 9

How did O=S(=O)(Nc1ccc(Cl)cc1)c1ccc(N2CCOCC2)c(NC(=S)NCCN2CCOCC2)c1 do in these assays?
Fam108B counter: 0; SIAE primary: 2; PRMT1 FP inh: 49*; TCR CD3 inh: 8; PME-1 inh: 2; PAD4 inh: -3; PRMT1 confirm: 74*

Results for O=C(O)c1ccccc1C(=O)Nc1n[nH]c(=S)s1 ?
Fam108B counter: -1; SIAE primary: 7; PRMT1 FP inh: 31*; TCR CD3 inh: -1; PME-1 inh: 2; PAD4 inh: 2; PRMT1 confirm: 10

What do the screens show for `C#CCNC(=O)C[C@H]1C(=O)N(Cc2ccc(OC)cc2)C2=CCCCC[C@@]21C(=O)OC`?
SIAE primary: -5; PRMT1 FP inh: -4

What do the screens show for `CCOC(=O)CSc1nnc(NCC(=O)OC(C)C)c(=O)[nH]1`?
Fam108B counter: 2; SIAE primary: 15; PRMT1 FP inh: 54*; TCR CD3 inh: 7; PME-1 inh: -2; PAD4 inh: 4; PRMT1 confirm: 67*

Results for Nc1nc(=O)c2ccccc2s1 ?
SIAE primary: -8; PRMT1 FP inh: 36*; TCR CD3 inh: 4; PRMT1 confirm: 25*

How did CCOc1ccc(N2C(=O)CC(NC3CCN(C(=O)c4cccs4)CC3)C2=O)cc1 (centres undefined) do in these assays?
Fam108B counter: 2; SIAE primary: -1; PRMT1 FP inh: 89*; TCR CD3 inh: 4; PME-1 inh: 5; PAD4 inh: -4; PRMT1 confirm: -3

Results for C(=N\Nc1nc2ccccc2[nH]1)/c1cccc2nccnc12 ?
Fam108B counter: 1; SIAE primary: 8; PRMT1 FP inh: -2; TCR CD3 inh: 2; PME-1 inh: 11; PAD4 inh: 2

What do the screens show for `O=C(CN1C(=O)CC(c2ccco2)Sc2ccccc21)Nc1ccccc1F` (centres undefined)?
Fam108B counter: 1; SIAE primary: 7; PRMT1 FP inh: 58*; TCR CD3 inh: -3; PME-1 inh: 2; PAD4 inh: 2; PRMT1 confirm: 19

Results for Cc1ccc(-c2cc3nc(-c4ccco4)cc(N4CCN(Cc5ccoc5)CC4)n3n2)cc1 ?
SIAE primary: -13; PRMT1 FP inh: 27*; PRMT1 confirm: 9

Results for CN(C)CC(=O)N[C@H]1C[C@@H]2O[C@@H](CO)CC[C@@H]2O[C@@H]1CCc1ccc(-c2ccc(F)cc2)cc1 ?
SIAE primary: -2; PRMT1 FP inh: -5

Results for CN(c1ccccc1)S(=O)(=O)c1ccc(NC(=O)c2ccccc2)cc1 ?
Fam108B counter: -6; SIAE primary: -13; PRMT1 FP inh: 0; TCR CD3 inh: -6; PME-1 inh: -17; PAD4 inh: -8

High-throughput results (PubChem)
